# In ChEMBL document CHEMBL2218924, “A broad activity screen in support of a chemogenomic map for kinase signalling research and drug discovery” (Biochem J, 2013):
# Legend:
# [1] = molecular target: Protein kinase C alpha type (Homo sapiens) (UniProt P17252); conditions: at 1 µM
# [2] = molecular target: Protein kinase C alpha type (Homo sapiens) (UniProt P17252); conditions: at 10 µM
# [3] = molecular target: Protein kinase C beta type (Homo sapiens) (UniProt P05771); conditions: at 10 µM
# [4] = molecular target: Protein kinase C gamma type (Homo sapiens) (UniProt P05129); conditions: at 1 µM
# [5] = molecular target: Protein kinase C gamma type (Homo sapiens) (UniProt P05129); conditions: at 10 µM
# [6] = molecular target: Protein kinase C delta type (Homo sapiens) (UniProt Q05655); conditions: at 1 µM
# Chain of Protein kinase C delta type (Homo sapiens) (Q05655 whole entry, looked up): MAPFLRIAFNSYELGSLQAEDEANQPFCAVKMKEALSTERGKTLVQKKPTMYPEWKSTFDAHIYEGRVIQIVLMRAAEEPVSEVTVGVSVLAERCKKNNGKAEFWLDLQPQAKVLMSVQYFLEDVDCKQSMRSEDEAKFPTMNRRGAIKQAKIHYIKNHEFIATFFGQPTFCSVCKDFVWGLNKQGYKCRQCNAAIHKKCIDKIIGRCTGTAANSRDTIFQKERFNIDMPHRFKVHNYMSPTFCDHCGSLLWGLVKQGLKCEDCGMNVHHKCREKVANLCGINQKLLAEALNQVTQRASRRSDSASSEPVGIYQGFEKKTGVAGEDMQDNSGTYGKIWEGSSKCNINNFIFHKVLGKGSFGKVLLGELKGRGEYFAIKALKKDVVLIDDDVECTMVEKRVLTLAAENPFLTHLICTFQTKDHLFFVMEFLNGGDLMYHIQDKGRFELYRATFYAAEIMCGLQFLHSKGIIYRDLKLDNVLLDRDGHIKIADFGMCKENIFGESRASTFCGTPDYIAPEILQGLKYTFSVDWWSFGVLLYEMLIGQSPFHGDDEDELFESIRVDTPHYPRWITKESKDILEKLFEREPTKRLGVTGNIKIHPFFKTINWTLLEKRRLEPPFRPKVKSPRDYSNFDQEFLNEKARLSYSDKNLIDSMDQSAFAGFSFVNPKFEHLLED
# [7] = molecular target: Protein kinase C delta type (Homo sapiens) (UniProt Q05655); conditions: at 10 µM
# [8] = molecular target: Protein kinase C beta type (Homo sapiens) (UniProt P05771); conditions: at 1 µM
# [9] = molecular target: Protein kinase C beta type (Homo sapiens) (UniProt P05771); conditions: at 10 µM; remark: listed apart in the source
# [10] = molecular target: Protein kinase C beta type (Homo sapiens) (UniProt P05771); conditions: at 1 µM; remark: listed apart in the source
# [11] = molecular target: T1, Protein kinase C epsilon type (Homo sapiens) (UniProt Q02156); conditions: at 1 µM
# T1 sequence (whole entry): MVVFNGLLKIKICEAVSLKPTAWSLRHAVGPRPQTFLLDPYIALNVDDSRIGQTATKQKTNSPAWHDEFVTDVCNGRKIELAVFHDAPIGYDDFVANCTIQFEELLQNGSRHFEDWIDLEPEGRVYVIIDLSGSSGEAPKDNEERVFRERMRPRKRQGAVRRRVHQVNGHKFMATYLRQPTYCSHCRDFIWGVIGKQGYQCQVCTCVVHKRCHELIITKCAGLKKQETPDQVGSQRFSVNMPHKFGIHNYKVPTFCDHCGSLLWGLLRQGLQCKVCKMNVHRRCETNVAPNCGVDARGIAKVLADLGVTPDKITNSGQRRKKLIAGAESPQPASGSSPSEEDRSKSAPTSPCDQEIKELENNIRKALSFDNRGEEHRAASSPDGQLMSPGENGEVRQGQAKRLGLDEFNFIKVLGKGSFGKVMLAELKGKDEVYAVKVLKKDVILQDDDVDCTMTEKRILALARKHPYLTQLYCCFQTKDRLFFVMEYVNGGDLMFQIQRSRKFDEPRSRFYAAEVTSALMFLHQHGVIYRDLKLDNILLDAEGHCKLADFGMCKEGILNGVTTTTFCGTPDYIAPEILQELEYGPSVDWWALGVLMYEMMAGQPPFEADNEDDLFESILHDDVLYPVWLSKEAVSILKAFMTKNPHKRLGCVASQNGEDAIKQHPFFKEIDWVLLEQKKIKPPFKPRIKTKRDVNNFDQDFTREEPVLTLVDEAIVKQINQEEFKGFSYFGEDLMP
# [12] = molecular target: T1, Protein kinase C epsilon type (Homo sapiens); conditions: at 10 µM
# Chain of Protein kinase C beta type (Homo sapiens) (P05771 2-671 limits assumed): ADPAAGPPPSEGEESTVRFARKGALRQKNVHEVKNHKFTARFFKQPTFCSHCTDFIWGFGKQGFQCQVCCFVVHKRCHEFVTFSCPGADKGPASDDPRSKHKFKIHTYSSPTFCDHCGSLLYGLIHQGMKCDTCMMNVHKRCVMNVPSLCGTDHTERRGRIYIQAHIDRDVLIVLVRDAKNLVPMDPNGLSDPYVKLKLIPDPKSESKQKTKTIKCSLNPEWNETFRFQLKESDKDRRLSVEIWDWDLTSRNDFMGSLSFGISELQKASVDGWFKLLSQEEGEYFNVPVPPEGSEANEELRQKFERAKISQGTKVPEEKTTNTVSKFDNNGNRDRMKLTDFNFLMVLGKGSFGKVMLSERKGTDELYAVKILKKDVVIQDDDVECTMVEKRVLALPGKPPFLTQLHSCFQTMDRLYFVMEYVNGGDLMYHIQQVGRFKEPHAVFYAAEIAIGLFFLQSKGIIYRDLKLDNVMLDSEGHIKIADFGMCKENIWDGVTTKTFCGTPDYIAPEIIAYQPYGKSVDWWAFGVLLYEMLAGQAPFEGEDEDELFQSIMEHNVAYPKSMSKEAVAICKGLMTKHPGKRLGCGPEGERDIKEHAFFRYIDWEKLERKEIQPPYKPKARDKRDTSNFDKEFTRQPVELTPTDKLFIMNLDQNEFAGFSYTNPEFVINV
SMILES,residual activity [1] [%],residual activity [2] [%],residual activity [3] [%],residual activity [4] [%],residual activity [5] [%],residual activity [6] [%],residual activity [7] [%],residual activity [8] [%],residual activity [9] [%],residual activity [10] [%],residual activity [11] [%],residual activity [12] [%]
Nc1nc(Nc2ccc(S(N)(=O)=O)cc2)nn1C(=O)c1c(F)cccc1F,63,18,54,61,19,70,23,,,,,
CCCCc1c(-c2ccc(O)cc2)[nH]c2nccnc12,97,100,,,,97,100,,,,,
COc1cc2c(cc1OC)-c1n[nH]c(Nc3cccc(F)c3)c1C2,104,99,105,104,105,102,106,104,108,110,,
CCCC(=O)Oc1ccc2[nH]c(C(=O)c3cc4ccccc4[nH]3)cc2c1,106,108,,,,101,,,93,100,85,93
O=C(Nc1nc2ccccc2n1CCN1CCOCC1)c1cccc([N+](=O)[O-])c1,104,102,,105,102,,103,,,,86,102
O=C1NC(=O)c2c1c1c3ccccc3[nH]c1n1cncc21,97,84,,71,56,79,70,,,,105,94
O=C1Cc2c([nH]c3ccc([N+](=O)[O-])cc23)-c2ccccc2N1,100,105,,,,,,,,,,
COc1cc2nccc(Oc3ccc(NC(=S)NC(=O)c4ccccc4C)cc3)c2cc1OC,99,99,101,,,98,101,,,98,85,88
Cn1sc(=O)n(Cc2ccccc2)c1=O,85,3,43,59,3,87,45,94,54,89,88,11
NC(=O)c1ccc(-c2nc(-c3ccc4c(c3)OCCO4)c(-c3ccccn3)[nH]2)cc1,90,96,,,,93,100,124,121,,,
CC(C)c1nn(-c2c(Cl)cccc2Cl)c2nc(Cc3ccc(OCCO)cc3)[nH]c(=O)c12,105,107,95,94,106,103,105,125,106,104,99,82
O=C(CCCc1ccc(-c2ccccc2F)cc1)Nc1ccc(O)cc1,106,108,101,104,110,,,112,108,108,,
COc1ccc2c(c1)c(C1=C(c3c[nH]c4ccccc34)C(=O)NC1=O)cn2CCCN(C)C,-1,0,3,3,0,3,-1,4,-1,4,3,0
COc1ccc(CNC(=O)Nc2ncc([N+](=O)[O-])s2)cc1,102,101,,,,,,,,,,
NCCNc1ncc(C(N)=O)c(Nc2cccc(C(F)(F)F)c2)n1,45,8,,58,11,75,28,106,60,,77,62
O=c1cc(N2CCOCC2)oc2c1ccc1ccccc12,102,96,92,,,100,98,104,95,95,87,87
O=C1Cc2c([nH]c3ccc(Br)cc23)-c2ccccc2N1,90,70,88,,93,99,93,,,,,
Cc1cc(C)c(/C=C2\C(=O)Nc3ccccc32)[nH]1,100,104,,,,,,,,,82,
CC(C)(C)n1nc(Cc2cccc3ccccc23)c2c(N)ncnc21,93,93,105,106,94,101,106,119,97,104,91,100
O=C1NC(=O)C(c2c[nH]c3ccccc23)=C1c1c[nH]c2ccccc12,26,4,27,36,6,31,5,66,23,75,63,21
Nc1ncnc2c1c(-c1ccc(Oc3ccccc3)cc1)cn2C1CCCC1,102,98,91,111,104,94,100,103,103,99,84,84
O=C1NC(=O)C(c2cn(CCCn3ccnc3)c3ccccc23)=C1Nc1ccccc1,6,2,6,8,2,8,2,19,2,27,21,3
NC(=O)Nc1sc(-c2ccc(F)cc2)cc1C(N)=O,91,54,89,,,78,31,103,77,105,102,94
Cn1c2ccccc2c2c3c(c4c5ccccc5n(CCC#N)c4c21)CNC3=O,1,3,,9,16,,,6,6,,,
CC(C)[C@H](CO)Nc1nc(Nc2cc(N)cc(Cl)c2)c2ncn(C(C)C)c2n1,83,97,,94,80,93,72,,,,100,98
Nc1ncnc2c1cnn2-c1ccccc1,97,97,,,98,99,97,,,,80,101
CC(C)(C)c1nc2c3ccc(F)cc3c3c(=O)[nH]ccc3c2[nH]1,65,62,,40,46,54,63,,,,,

SMILES,residual activity [1] [%],residual activity [2] [%],residual activity [3] [%],residual activity [4] [%],residual activity [5] [%],residual activity [6] [%],residual activity [7] [%],residual activity [8] [%],residual activity [9] [%],residual activity [10] [%],residual activity [11] [%],residual activity [12] [%]
COc1cc2ncnc(Nc3cccc(Cl)c3)c2cc1OC,103,108,108,,,104,109,110,106,107,,
c1ccc(-c2cnc(Nc3ccc(OCCN4CCCC4)cc3)s2)cc1,101,110,,123,111,,,121,116,,,
O=C(O)/C=C/c1cc(Br)c(Br)c(Br)c1Br,105,102,101,96,,100,96,124,,97,104,102
CC(C)N(CCC(=O)c1ccc2ccccc2c1)Cc1ccccc1,,,,,85,,,,,,83,
O=C(NC(NC(=S)Nc1ccc(F)c([N+](=O)[O-])c1)C(Cl)(Cl)Cl)C(c1ccccc1)c1ccccc1 (stereo not drawn),,,,,,,,,,,84,96
COc1cc2nccc(Oc3ccc(NC(=O)Nc4cc(C)on4)c(Cl)c3)c2cc1OC,,101,104,,,100,106,107,97,109,,
CCN(CC)CCNC(=O)c1c(C)[nH]c(/C=C2\C(=O)Nc3ccc(Cl)cc32)c1C,,,,,51,,68,125,117,,,
O=c1cc(N2CCNCC2)oc2c(-c3ccccc3)cccc12,,102,95,,,101,102,,,97,93,98
CSc1nc(-c2ccc(F)cc2)c(-c2ccnc(NC(C)c3ccccc3)c2)[nH]1 (stereo not drawn),,,,,,,,,,,125,101
Fc1ccc(-c2nc3n(c2-c2ccncc2)CCS3)cc1,,,,,,,85,,82,,,
CCOc1nc(NC(=O)Cc2cc(OC)ccc2OC)cc(N)c1C#N,,,,,,118,,,,,,
CN([C@@H](Cc1ccc(OS(=O)(=O)c2cccc3cnccc23)cc1)C(=O)N1CCN(c2ccccc2)CC1)S(=O)(=O)c1cccc2cnccc12,,,,99,99,,,,,,,
Nc1nccc(-c2c(-c3ccc(F)cc3)ncn2C2CCNCC2)n1,,,,,63,,,115,69,,,
COc1ccc(-c2cnc3c(-c4ccsc4)cnn3c2)cc1,,,,,,,,,,,86,100
Nc1ncnc2[nH]nc(Nc3ccc(F)cc3)c12,108,,99,,,104,91,122,110,113,123,112
CCOC(=O)c1c(C)[nH]c(/C=C2\C(=O)Nc3ccccc32)c1C,,,,,,96,,,,,83,88
COc1ccc(Cl)cc1NC(=O)Nc1cc(C)nc2ccccc12,98,98,,,,,,,,,82,97
N#C/C(=C\c1ccc(O)c(O)c1)C(=O)NCc1ccccc1,,,,124,102,,,,,,,
O=C1C(Cl)=C(N2C(=O)CCC2=O)C(=O)c2ccccc21,,3,,,77,68,60,,,,90,26
O=S(=O)(c1cccc2cnccc12)N1CCCNCC1,,,67,,63,85,32,75,46,,,69
CN(C)S(=O)(=O)c1ccc2c(c1)/C(=C/c1cc3c([nH]1)CCCC3)C(=O)N2,,,,,,,121,,,116,98,85
O=C1Nc2ccc(Cl)cc2/C1=C/c1cc(Cl)c(O)c(Cl)c1,,,90,,,100,100,,,,87,97
O=C(c1ccccc1)c1ccc(N2CCOCC2)cc1O,,,,,,,,120,113,,89,95
NC(=O)c1cccc(-c2cc(Nc3ccc(OC(F)(F)F)cc3)ncn2)c1,,,96,,,,,,,92,,
CCCCc1c(-c2ccc(OC)cc2)[nH]c2nccnc12,,,102,,106,,106,101,90,104,,
CCN1/C(=C/C(C)=O)Sc2ccc(OC)cc21,,,82,,,,,,,,,
O=C(c1cc2cc(O)ccc2[nH]1)c1cc2cc(O)ccc2[nH]1,,,,,56,100,83,,,,,
